Source: PubChem
An excerpt weighted towards active compounds, which were near 2.8% of everything screened.
PAX8 reporter: inhibitors of PAX8-driven TPO luciferase reporter, primary screen, RMG-I cells, single concentration; 360,000 tested, 1.2% active; inhibition, % at 12.6 µM; SteadyGlo, 24 h;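 active = mean replicate inhibition at least 60% with every replicate also reaching 60%; inconclusive = only one of the two criteria is met; inactive = mean below 60% and not all replicates reaching 60%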;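 also: luciferase light reporting Pax8 driven TPO promoter activity; plate controls were median of neutral control wells for no effect and mitoxantrone controls for full effect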
TROY NFkB inh: inhibitors of TROY-driven NF-kB signaling, primary screen, Q293 LMP1-TROYcd cells, NF-kB luciferase, uHTS | Q293 LMP1-TROYcd NF-kB luciferase reporter, 4 h | inhibition, % at 10 µM | 360,000 tested, 0.98% active | AID 1347056, 2019;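 active = compounds whose plate-normalised and pattern-corrected inhibition of the luciferase reporter signal at the single screening dose is 50% or more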
TWEAK-Fn14 inh: inhibitors of TWEAK-Fn14 signaling, primary screen, luciferase reporter cells, uHTS | TWEAK-stimulated Fn14 reporter cells, luciferase luminescence, 8 h | inhibition, % at 10 µM | 360,000 tested, 2% active; in the data active = inhibition above about 50%
EWS-Fli block: EWS/Fli-driven NR0B1 reporter inhibitors, primary screen, A673 cells, NR0B1 luciferase, luminescence, MLPCN library | viability-normalised | inhibition, % at 12.6 µM | 350,000 tested, 0.67% active | AID 651661, 2012;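 active = mean inhibition of at least 50% after viability correction, with every replicate also passing that limit; inconclusive = mean reaches 50% but only one of two replicates passes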;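 also: firefly luciferase signal divided by Alamar Blue viability fluorescence both relative to DMSO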
LGR2 inh: inhibitors of bursicon-induced LGR2 CRE-luciferase signal, primary screen, cell-based, HEK293, CRE-luciferase reporter, bursicon stimulation; Drosophila bursicon receptor LGR2 (rickets); bursicon-stimulated, 4 h; inhibition, % at 9.99 µM; 380,000 tested, 0.35% active; AID 720647, 2013;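 active = drop in luminescence signal, shown as inhibition above about 50% in the replicate tests, limit read from the data, passing the limit was not always enough; inconclusive = probably only some replicates passing the limit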;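 also: agonist challenge used bursicon conditioned medium at about half maximal strength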
The depositor's hits bear a star; ? = inconclusive; nt = not tested or not shown; ! = not active in a repeat.

SMILES | PAX8 reporter | TROY NFkB inh | TWEAK-Fn14 inh | EWS-Fli block | LGR2 inh
COC(=O)[C@H]1[C@H](CO)[C@H]2Cn3c(cccc3=O)[C@@H]1N2C(=O)C1CCC1 | nt | nt | nt | 1 | nt
CCOC(=O)C(O)(c1ccc(NC(=S)NC(=O)c2ccc(Cl)cc2Cl)c(C)c1)C(F)(F)F (centres undefined) | 8 | 58* | 72* | 12 | 9
Cc1cc(-c2ccccc2)cc(-c2ccccc2)[n+]1CCc1ccccc1 | 85* | 42 | 38 | 42 | 9
COc1ccc(-[n+]2c(-c3ccccc3)cc(-c3ccccc3)cc2-c2ccccc2)cc1 | 92* | nt | nt | 49 | -2
CC(C)(C)c1cc([N+](=O)[O-])cc(C(C)(C)C)c1O | 67* | nt | nt | 2 | 45
COC(=O)[C@H]1[C@H](CO)[C@H]2Cn3c(ccc(-c4ccc(F)cc4)c3=O)[C@@H]1N2Cc1cccnc1 | nt | nt | nt | -13 | 6
CC[n+]1c(/C=C/C=C/c2ccc(N(C)C)cc2)sc2ccccc21 | 80* | 52* | 56* | 23 | 36
CC(C)[C@H]1C(=O)O[C@H](C(C)C)C(=O)N(C)[C@@H](C(C)C)C(=O)O[C@H](C(C)C)C(=O)N(C)[C@@H](C(C)C)C(=O)O[C@H](C(C)C)C(=O)N1C | nt | 56* | 56* | nt | nt
C[C@H]1CCC/C=C/[C@@H]2C[C@H](O)C[C@H]2[C@H](O)/C=C/C(=O)O1 | 110* | -66 | 55*! | 54* | 17
CCCCCCOc1ccc(CN2CCN(CC)CC2)cc1 | nt | 60* | 66* | nt | nt
COC(=O)C(O)(c1ccc(NC(=S)NC(=O)c2ccc(Cl)cc2Cl)c(C)c1)C(F)(F)F (centres undefined) | 17 | 64* | 56* | 6 | 14
CC1=C(N2CC2)C(=O)C(CO)=C(N2CC2)C1=O | 118* | -3 | 29 | 28 | 0
COC(=O)C(Cc1ccc(N(CCCl)CCCl)cc1)N=Cc1ccccc1O (centres undefined) | 97* | 33 | 35 | 67* | -26
CCN1/C(=C\C=C\C2=[N+](CC)c3ccccc3C2(C)C)C(C)(C)c2ccccc21 | nt | 65* | 100* | nt | nt
O=[N+]([O-])c1ccc(-[n+]2c(-c3ccccc3)cc(-c3ccccc3)cc2-c2ccccc2)cc1 | -3 | -15 | 6 | 1 | 11
C[C@@H]1CN([C@H](C)CO)C(=O)c2c(c3ccccc3n2C)-c2ccccc2CO[C@@H]1CN(C)C(=O)Oc1ccccc1 | 7 | nt | nt | 5 | 18
COC(=O)[C@H]1[C@H](CO)[C@H]2Cn3c(ccc(C4=CCCCC4)c3=O)[C@@H]1N2C(=O)Cc1ccccn1 | 16 | nt | nt | -11 | -9
CC(=O)OC1C(=O)OCC23CCC4(C)OC4C2OC2CC(OC(=O)C=CC=CC(=O)OCCC1C)C3(C)C21CO1 (centres undefined) | 103* | 84* | 99* | 50 | 105*
CN1[C@H](CO)[C@H]2c3ccccc3NC[C@H]21 | -6 | nt | nt | 6 | -13
CCOC(=O)[C@]12Cc3cc(C)ccc3[C@H]1N(Cc1ccccc1)C(=O)c1ccccc12 | 32 | -3 | 21 | 3 | 27
COC(=O)[C@H]1[C@H](CO)[C@H]2Cn3c(ccc(C4=CCCC4)c3=O)[C@@H]1N2CC1CCCCC1 | nt | nt | nt | -2 | -9
Nc1cccc(SC2CC(=O)N(c3ccc(Cl)cc3C(=O)c3ccccc3)C2=O)c1 (centres undefined) | 17 | 41 | 54* | 12 | 8
CCOP(=O)(CCP(=O)(OCC)OCC)OCC.C[CH2][Sn]([Cl])([Cl])[CH2]C | 93* | 41 | 58* | 45 | 23
C/C=C/c1ccc(C2[C@@H]3CN(Cc4cccnc4)C[C@H]2N3)cc1 (some centres undefined) | 2 | nt | nt | 7 | -4
N#Cc1cccc(-c2ccc([C@H]3[C@H](CO)N4CCCCN(C(=O)Cc5ccccc5)C[C@@H]34)cc2)c1 | -3 | nt | nt | 12 | 7
SMILES | PAX8 reporter | TROY NFkB inh | TWEAK-Fn14 inh | EWS-Fli block | LGR2 inh
COC(COC(N)=O)C1=C(N2CC2)C(=O)C(C)=C(N2CC2)C1=O (centres undefined) | 12 | 2 | -6 | -2 | 8
C[n+]1c(-c2ccccc2)sc2ccccc21 | -10 | -3 | -2 | -36 | -2
CN(C)c1ccc(/C=C/c2cc[n+](C)c3ccccc23)cc1 | 95* | 48 | 53*! | 4 | 33
OC[C@H]1[C@@H]2c3ccccc3NC[C@@H]2N1Cc1cccnc1 | -1 | nt | nt | 5 | -1
COc1ccc2c(c1)[nH]c1c(C)nccc12 | -24 | 50 | 65* | 16 | 35
Cc1cc(O)c2c(c1)C(=O)C13C(=C2O)C(=O)[C@H]2[C@@H](O)[C@@H]1[C@H]1[C@H](O)[C@@H]3C(=O)C3=C(O)c4c(O)cc(C)cc4C(=O)C312 (some centres undefined) | nt | 8 | 72* | nt | nt
O=C(Cc1cccnc1)N1CCCCN2[C@@H](CO)[C@H](c3ccc(C#CC4CC4)cc3)[C@@H]2C1 | 22 | nt | nt | 24 | nt
CCC(C)C1NC(=O)C(NC(=O)C(CC(C)C)N(C)C(=O)C2CCCN2C(=O)C(C)O)C(C)OC(=O)C(Cc2ccc(OC)cc2)N(C)C(=O)C2CCCN2C(=O)C(CC(C)C)NC(=O)[C@H](C)C(=O)[C@H](C(C)C)OC(=O)CC1O (some centres undefined) | 95* | 85* | 102* | 72* | 101*
CCCNC(=O)[C@H]1[C@H](CO)[C@H]2Cn3c(cccc3=O)[C@@H]1N2CCC | -6 | nt | nt | 3 | 7
CC1(C)N=C(c2ccccc2)[C@@H]2C(c3ccc([N+](=O)[O-])cc3)N21 (some centres undefined) | 9 | 53* | 11 | 5 | -6
Clc1ccc(C[n+]2c(-c3ccccc3)cc(-c3ccccc3)cc2-c2ccccc2)cc1 | 97* | 51* | 73* | 44 | 9
NC(N)=N/N=C/c1cn(-c2ccccc2)nc1-c1cccs1 | 17 | -35 | 13 | 6 | 106*
CCOC(=O)[C@@H]1[C@@H]2NC(=S)N[C@@]1(C)Oc1ccccc12 | nt | nt | nt | -2 | nt
c1ccc2c(c1)[IH]c1ccccc1-2 | 64* | -7 | 13 | 31 | -9
Cc1ccnc(-n2c(C)cc(C=C3C(=O)N(C)C(=S)N(C)C3=O)c2C)c1 | 1 | 1 | 87* | nt | nt
CCCCC1(CCCC)C(=O)NC(=Nc2cccc(C)c2)NC1=O | 5 | 32 | -10 | nt | nt
COc1ccc(C#Cc2ccc([C@@H]3[C@@H](CO)N4CCCCN(C(=O)Cc5ccccc5)C[C@@H]34)cc2)cc1 | 13 | nt | nt | 8 | 9
CN(Cc1cccc(-c2cccnc2)c1)C(=O)Oc1ccc([N+](=O)[O-])cc1 | -15 | 56* | 83* | -13 | 29
